Compound activity (PubChem)
ERK EGF inh: inhibitors of EGF-stimulated ERK signaling pathway. HEK293-V1b, EGF-stimulated phospho-ERK AlphaScreen. Potency, µM (titrated, usually from 11.5 µM), without a hit: at the top dose activity change, negative = inhibition, most hits filed as inhibitors. 130,000 tested, 0.41% active; active = well fitted inhibition curve with a large enough effect;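 note: plate controls were stimulated vehicle wells for no effect and unstimulated vehicle basal for full effect; nearly all actives have a fitted effect of over 55% in size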
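Phospho-ERK1/2 measured by AlphaScreen (SureFire) after 5 min 25 nM EGF stimulation of V1b-expressing HEK293 cells preincubated 30 min at 37C with titrated compounds; data scaled to DMSO and EGF controls, Hill-fitted AC50.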
* marks the source's active call; other numbers are inactive results; ! = not active in a repeat; [ ] = remark or other dose. Shown is part of a subset that was picked to be rich in hits. Potency is the fitted concentration of half-maximal effect.

SMILES | ERK EGF inh
CC1=NN(c2ccccc2)C(=O)/C1=C\c1ccc(Br)s1 | 28µM*
COc1cc2nc(N3CCN(C(=O)OCc4ccccc4)C(C(=O)NC(C)(C)C)C3)nc(N)c2cc1OC (configuration not stated) | 1%
CCOc1cc(/C=C2/NC(=O)N(CC(=O)OC)C2=O)ccc1OC | -3%
CCCCCCCN[C@H]1CCC[C@@H]1CCCCCCC(=O)O | 1%
CCCOc1ccc(/C=N/Nc2cccc([N+](=O)[O-])c2)c(O)c1 | 6%
COC(=O)c1ccc(C(NC(=O)OCc2ccccc2)/C(=C/[C@@H](C)C(=O)NCc2nc3ccccc3n2C)c2cccnc2)cc1 (some centres not stated) | 2%
N#CCCCS(=O)(=O)c1nnnn1-c1ccc(F)cc1Br | -17%
COc1ccc(NC(NC(=O)c2cccnc2)C(Cl)(Cl)Cl)cc1 (configuration not stated) | 4%
CC(=O)Nc1cccc(-c2csc(Nc3ccc(Cl)cn3)n2)c1 | 28µM*
Nc1ccc(O)c2c1C(=O)c1ccccc1C2=O | 29%
CC(=O)Nc1ccc(-c2csc(Nc3ccc(Cl)cn3)n2)cc1 | 1%
CCCCCCCCCCCC(CC1OC(=O)C1CCCCCC)OC(=O)C(CC(C)C)NC=O (configuration not stated) | 9%
CCCOc1ccc(/C=N/Nc2ccccc2[N+](=O)[O-])c(OCCC)c1 | 11µM*
O=S(=O)(CCC(F)=C(F)F)c1nnnn1C1CCCCC1 | -9%
Cc1cc(/C=C2/C(=O)N(C)C(=S)N2C)ccc1N1CCCC1 | 25µM*
CCCOc1ccc(CN2CCOCC2)cc1OC | 4%[57.5 µM]
C=C(C(=O)OC)C(NC(=O)OC)c1ccccc1 (configuration not stated) | 0%
O=C(NC1CCCCC1)c1ccc(Cl)c(NC(=O)c2ccccc2F)c1 | -14%
O=C(NC(=S)Nc1ccc(CN2CCOCC2)cc1)c1ccc(-c2ccc(Cl)cc2)o1 | -1%[57.5 µM]
Cc1nnc(SCC2=C(C(=O)O)N3C(=O)C(NC(=O)Cn4cnnn4)[C@@H]3SC2)s1 (some centres not stated) | 8%
C=C[C@H]1CCC=C2C(=O)CCC[C@@H]21 | -6%
Oc1ccccc1Nc1nc(NCc2ccco2)c2ccccc2n1 | 32µM*
Cc1ccc(CN2CCN(C(=O)c3ccco3)CC2)cc1 | -2%
Cc1cc(F)ccc1S(=O)(=O)Nc1ncnc2sc3c(c12)CCC3 | 1%[57.5 µM]
c1ccc(-c2csc3ncnc(NCC4COc5ccccc5O4)c23)cc1 (configuration not stated) | 14µM*
SMILES | ERK EGF inh
CC(C)C[C@H](NC(=O)c1[nH]cnc1C(=O)Nc1ccc(CNC(=O)OC(C)(C)C)cc1)C(=O)OCc1ccccc1 | -12%[57.5 µM]
O=C(Nc1ccccc1)NN1CC(=O)N(c2ccc(Cl)cc2)CC1=O | -24%[57.5 µM]
O=C1c2cc(Br)ccc2O[C@@H](c2ccc3c(c2)OCO3)[C@@H]1O | 3%
C=CCN1C(=O)S/C(=C\c2ccc3c(c2)n(C)c(=O)n3C)C1=O | -1%
COC(=O)NC(c1ccccc1)C1(C(=O)OC)C(=O)Cc2ccccc21 (configuration not stated) | -1%
CCOC(=O)c1ccc(NC(=O)Cn2ncc(Cl)c(Cl)c2=O)cc1 | 4%
O=S(=O)(CCc1ccccc1)c1nnnn1C1CCCCC1 | -3%
CC1(C)CC[C@]2(C(=O)O)CC[C@@]3(C)C(=CCC4[C@@]5(C)CCC(O)[C@@](C)(CO)C5CC[C@@]43C)C2C1 (some centres not stated) | 10%
O=C(Nc1cccc(Cl)c1)c1cc(N=Nc2ccc([N+](=O)[O-])cc2Cl)ccc1O | 14µM*
Oc1c(N=NC(=S)Nc2ccccc2F)c2ccccc2n1Cc1ccccc1Cl | 14µM*
CC(C)(C)c1cc(Br)c(O)c(N=Nc2ccc(S(=O)(=O)N3CCOCC3)cc2)c1 | 25µM*
COc1cccc([C@@H]2Oc3ccc(Br)cc3C(=O)[C@H]2OC(=O)NCCOc2ccccc2)c1 | -11%
CCC(=O)Nc1ccc(N/C(N)=N/c2nc(C)cc(C)n2)cc1 | -3%[57.5 µM]
COc1ccc(-c2nn(-c3ccccc3)cc2/C=N/Nc2ccc3ccccc3n2)cc1OC | 4%
O=C(c1cc(C(F)(F)F)cc(C(F)(F)F)c1)N1CCC[C@@]2(CCN(c3ccccc3)C2)C1 | 8%
CN(C)c1ccc(C(=C2C=CC(=[N+](C)C)C=C2)c2ccc(N(C)C)cc2)cc1 | 13µM*
CCCCC/C=C\C/C=C\C/C=C\C/C=C\CCCCCC(=O)NCC(=O)O | 0%
O=S(=O)(Nc1nc2ccccc2nc1N1CCN(c2ccccc2)CC1)c1ccc(F)cc1 | -3%
CCCC(CCC)=NNc1ccc(S(=O)(=O)Nc2ccccc2OC)cc1[N+](=O)[O-] | 14µM*
NC(=O)c1ccc(N=Nc2c(-c3ccccc3)[nH]n(-c3ccccc3)c2=O)cc1 | -7%
Cc1csc2ncnc(N3CCN(C(=O)Nc4ccc(OC(F)(F)F)cc4)CC3)c12 | 28µM*
CCNc1c([N+](=O)[O-])c(=O)oc2ccccc12 | -2%
COc1cccc(/C=N/Nc2cc(Cl)nc(C)n2)c1O | -6%
COCCN1C(=O)N[C@@H](CCc2ccccc2)C(C(=O)OC)=C1C | -8%
COc1ccc(C(=O)Nc2c(-c3cccs3)c(=O)c3ccccc3n2C)cc1 | 5.6µM*
SMILES | ERK EGF inh
CC(=O)O[C@H]1C(=O)[C@@]2(C)C([C@H](OC(=O)c3ccccc3)[C@]3(O)C[C@H](OC(=O)[C@H](O)[C@@H](NC(=O)c4ccccc4)c4ccccc4)C(C)=C1C3(C)C)[C@]1(OC(C)=O)CO[C@@H]1C[C@@H]2O (some centres not stated) | -10%
Cc1cc(N2CCCCC2)ccc1[N+](=O)[O-] | 4%
CN(C)C(=O)c1ccc(-c2nc(NCc3ccccc3)c3ccccc3n2)cc1 | 25%
Cc1ccc(OCCOCCN2CCCCC2)c([N+](=O)[O-])c1 | -11%
O=C1c2c(O)ccc(O)c2C(=O)c2c(NCCNCCO)ccc(NCCNCCO)c21 | 20µM*!
CCOc1ccc(/C(O)=C2/C(=O)C(=O)N(c3ncccn3)C2c2ccc(C)cc2)cc1 (configuration not stated) | -4%[57.5 µM]
COc1ccc(-c2nc(-c3cccnc3)no2)cc1 | 1%[57.5 µM]
N[C@H](Cc1cc(I)c(Oc2cc(I)c(O)c(I)c2)c(I)c1)C(=O)O | 4%[25.7 µM]
CN(C)c1nc(-c2ccoc2)nc2ccccc12 | 27%
CC/C=C\C/C=C\C/C=C\C/C=C\C=C\C(O)CCCC(=O)O (configuration not stated) | 4%
CC(C)Oc1ncnc2c1[nH]c1ccccc12 | 1%[57.5 µM]
COC(=O)[C@@H]1C=C[C@H](C)[C@H](CCOc2ccccc2)O1 | -15%
COC(=O)[C@H](Cc1ccccc1)NC(=O)O[C@@H]1C(=O)c2ccc(OC)cc2O[C@H]1c1ccc2c(c1)OCO2 | -10%
CC(=O)N1CC=CC1(CC(C)C)C(=O)NCc1ccccn1 (configuration not stated) | 4%
C[C@@]1(O)CCOC(=O)C1 | -3%[25.7 µM]
CC(C)C1/C(=N/O)CC(c2ccccc2)NC1c1ccccc1 (configuration not stated) | -11%[57.5 µM]
CCC(C)c1ccc(O[C@@H]2O[C@H](CO)[C@@H](O)[C@H](O)[C@H]2NC(C)=O)cc1 (some centres not stated) | 7%
